Experimental data taken from publication PMC5540273 (PLoS ONE, 2017).

test system: TLK2; settings: concentration: 1 μM, replicates: in singlicate; n = 1
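Further: KINOMEscan kinase panel screen.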

Compound	%Inh [%]
Nc1ncnc2scc(-c3ccc(NC(=O)Cc4cc(F)ccc4F)cc3)c12.O=C(O)C(F)(F)F [SB-731254-M]	1
CC(C)c1nc(-c2ccc(F)c(NS(=O)(=O)c3c(F)cccc3F)c2)c(-c2ccnc(Nc3ccc(N4CCOCC4)nc3)n2)s1 [GSK1804250]	11
NCCC(NC(=O)c1cc(Br)c(-c2ccnc3[nH]ccc23)s1)c1ccccc1.O=C(O)C(F)(F)F.O=C(O)C(F)(F)F (centres unmarked) [GSK1307810]	0
COc1ccc(NC(=O)c2ccoc2)cc1-c1ccc(C(=O)NCC2CC2)cc1 [GW810437]	12

test system: TNIK; settings: concentration: 1 μM, replicates: in singlicate; n = 1

Compound	%Inh [%]
CCn1c(-c2nonc2N)nc2c(-c3ccccc3)ncc(OCCCN)c21.O=C(O)C(F)(F)F.O=C(O)C(F)(F)F [GSK260205]	85
Cc1ccc(-c2ccc3occ(-c4ccc(S(C)=O)cc4)c3c2)nn1 (centres unmarked)	0
Cn1cc(-c2ccc3c(c2)CCN3C(=O)Cc2cc(F)cc(F)c2F)c2c(N)ncnc21 [GSK2634140]	5
COc1ccc(C)c(Nc2ccnc(Nc3ccc(-c4cnc[nH]4)cc3)n2)c1.Cl [GW784041]	9
c1ccc(Oc2ccc(Nc3ccnc4cc(-c5ccc(CN6CCCCC6)o5)ccc34)cc2)nc1 [GW567143]	14
CN(c1ccc(F)c(NC(=O)c2cccc(OC(C)(C)C#N)c2Cl)c1)c1ccc2nc(NC(=O)C3CC3)sc2n1	95.6
COc1cc(Nc2nccc(N3CCC(NS(=O)(=O)c4ccc(NC(C)=O)cc4)CC3)n2)cc(OC)c1OC [GSK1379825]	22
Cc1ccc(C)c(NC(=O)Nc2ccc(C)c(-c3ccc(C(=O)Nc4ccncc4)cc3)c2)c1 [GSK1398473]	0
CCNc1nccc(-c2c(-c3ccc(F)cc3)ncn2C2CCN(C)CC2)n1	24
Cc1ccc(NC(=O)c2cccc(N3CCCCC3)c2)cc1-c1ccc(C(=O)NCC2CC2)cc1 [GSK1917008]	2
Cl.Cl.NCC(NC(=O)c1cc(-c2cccnc2)c(-c2ccnc3[nH]ccc23)s1)c1ccccc1 (centres unmarked) [GSK1323434]	77
COc1cccc(-c2nc(-c3ccccc3)[nH]c2-c2ccncc2)c1 [SB-610250]	0
Cn1cc(-c2cnc(N)c3c(-c4ccc5c(c4)CCN5C(=O)Cc4ccccc4)csc23)cn1 [GSK2593074]	8
CN(C)CCNS(=O)(=O)c1ccc(-c2ccnc3[nH]ccc23)cc1 [GSK977620]	0
O=C(Nc1n[nH]c2nc(-c3cccc(O)c3)ccc12)C1CC1 [SB-711805]	65
Nc1cccc(-c2ccc3c(N)n[nH]c3c2)c1 [GSK2193613]	93.2
Cl.O=C(Nc1ccc(Oc2ccc3[nH]c(NC(=O)c4ccco4)nc3c2)cc1)Nc1cc(C(F)(F)F)ccc1F [GW683134]	0
COc1cccc2c(-c3ccncc3)c(-c3ccc(F)cc3)nn12 [GW468513]	69
COc1cc(Nc2ccnc3cc(-c4ccncc4)ccc23)cc(OC)c1OC.Cl [GW494610]	89
O=C(O)C(F)(F)F.O=c1[nH]ccc2nc(N[C@@H]3CCNC3)nc(Nc3ccc4c(c3)S(=O)(=O)CC4)c12 [GSK2181306]	98
Cl.N#CCc1ccc(Nc2nccc(Nc3ccc(Oc4ccccc4)cc3)n2)cc1 [GW639905]	0
Cc1ccc(O)cc1Nc1ccnc2cc(-c3ccc(CN4CCCCC4)o3)ccc12 [GW557777]	24
Cl.Cl.NC(CNC(=O)c1cc(Br)c(-c2ccnc3[nH]ccc23)s1)c1ccccc1 (centres unmarked) [GSK1322949]	59
CN(c1ccc2c(c1)nc(NCc1ccccc1)n2C)c1ccnc(Nc2ccc(CS(C)(=O)=O)cc2)n1.Cl [GW811603]	24
Cc1ccc(O)cc1Nc1ccnc2ccc(C(C)(C)C)cc12 [GW856805]	0
COC(=O)Nc1nc2ccc(Oc3ccc(NC(=O)Nc4cc(C(F)(F)F)ccc4F)cc3)cc2[nH]1.Cl [GW654607]	5
Cn1cc(-c2ccc3c(c2)CCN3C(=O)Cc2cc(F)cc(C(F)(F)F)c2)c2c(N)ncnc21 [GSK2635225]	20
COc1cccc(CC(=O)N2CCc3cc(-c4cn(C)c5ncnc(N)c45)ccc32)c1 [GSK2608899]	81
